Rows were chosen to be rich in hits. Some 11% of all compounds tested hit in one or more screens of this group.
ALDH1A1 inh – inhibitors of human aldehyde dehydrogenase 1A1 | Potency, µM (top dose mostly 75.3 µM), without a hit: at the top dose activity, negative = inhibition, actives largely listed as inhibitors | Purified ALDH1A1, NADH fluorescence, propionaldehyde substrate | 220,000 compounds, 7.3% hits | AID 1030;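 note: potency is the fitted concentration of half-maximal effect; plate controls were no enzyme wells and a reference inhibitor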
JMJD2E inh – blocks human JMJD2E demethylase activity | B2RXH2 | JMJD2E catalytic domain, FDH-coupled NADH fluorescence (FDH is formaldehyde dehydrogenase) | Potency, µM (highest dose often 57.1 µM), for inactives: top-dose activity change, negative = inhibition, actives largely listed as inhibitors | 230,000 compounds, 1.6% hits | AID 2147;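 note: potency is the fitted concentration of half-maximal effect; 0% = wells with enzyme and -100% = buffer wells without enzyme; nearly all actives have a fitted effect of over 50% in size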
Target sequence (B2RXH2 1-337 limits assumed): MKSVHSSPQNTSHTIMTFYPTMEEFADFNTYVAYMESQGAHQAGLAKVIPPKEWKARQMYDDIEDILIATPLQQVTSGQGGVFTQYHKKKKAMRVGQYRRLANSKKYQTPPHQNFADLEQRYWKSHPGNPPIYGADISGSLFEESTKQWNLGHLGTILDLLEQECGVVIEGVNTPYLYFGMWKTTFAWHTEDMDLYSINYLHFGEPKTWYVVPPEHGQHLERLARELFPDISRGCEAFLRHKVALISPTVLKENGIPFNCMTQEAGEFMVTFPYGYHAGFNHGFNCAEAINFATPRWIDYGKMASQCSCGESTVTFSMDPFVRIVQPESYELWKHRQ
PNC assembly inh – perinucleolar compartment assembly inhibition | activity change (PNC), negative = inhibition, % at 10 µM | 140,000 compounds, 3.1% hits | AID 2417 | PC3M PTB-GFP, PNC prevalence imaging, 16 h; hits give low values;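 active = readout at or below -70, meaning at least 70% loss of cells showing the perinucleolar compartment, a nuclear body marking cancer cells; inconclusive = readout between -30 and a set limit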;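 note: plate controls were DMSO wells for no effect and camptothecin positive control wells for full effect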
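Compounds are pinned in duplicate onto adhered PC3M cells stably expressing GFP-tagged PTB and incubated 16 h at 37 C. Cells are then fixed, nuclei stained with Hoechst, and PNC-positive cells counted.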
HPGD block – inhibitors of human 15-hydroxyprostaglandin dehydrogenase (HPGD) | P15428 | purified HPGD, NADH fluorescence kinetic, PGE2 substrate | Potency, µM, for inactives: top-dose activity change, negative = inhibition, hits mostly inhibitors | 150,000 compounds, 4.3% hits | AID 894; note: potency is the fitted concentration of half-maximal effect
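20 nM HPGD preincubated 15 min at room temperature with compound in 50 mM Tris-HCl pH 8, 0.01% Tween 20. Started with 1 mM NAD+ and 30 uM prostaglandin E2; NADH fluorescence (360/450 nm) read 5 times over 30-s intervals, last minus first.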
Starred values were filed as active, the others as inactive; ! = repeats disagree; [ ] = another dose, or the depositor's remark. Unless noted, calls come from the whole dose curve; as a rule, active = well fitted inhibition curve with a large enough effect (not every such curve was filed as active); inconclusive = small, poorly fitted or top-dose-only effect, or another doubt; inactive = no such curve, though single readings can be large or run the other way. Unless noted, % is set by controls: 0 for no effect and ±100 for the full control effect.

Screening COc1ccc(CCC(=O)Nc2ccc(C)c([N+](=O)[O-])c2)cc1 returned ALDH1A1 inh 10µM*, JMJD2E inh 3%, PNC assembly inh inconclusive and HPGD block 13µM*.
Cc1ccc(-n2c(CSc3nc(C)cc(C)n3)nnc2SCC(=O)N2CCCC2)cc1 was read as ALDH1A1 inh inconclusive, JMJD2E inh -6%, PNC assembly inh -100* and HPGD block 3%.
c1ccc(C(c2nnnn2Cc2ccco2)N2CCN(c3nc4ccccc4s3)CC2)cc1 (configuration not stated) was read as ALDH1A1 inh 3%, JMJD2E inh -4%, PNC assembly inh 37 and HPGD block -15%.
Screening CCOC(=O)c1[nH]c(C)c(C(=O)NCc2ccccn2)c1C returned ALDH1A1 inh 0%, JMJD2E inh -7%, PNC assembly inh -100* and HPGD block -7%.
CC(C)(C)c1nc(S(=O)(=O)c2ccc(Cl)cc2)c(N2CCOCC2)o1 was read as ALDH1A1 inh 18µM*, JMJD2E inh inconclusive, PNC assembly inh 41 and HPGD block -13%.
`Cc1c(C(=O)N2CCCC2)sc(NC(=O)c2ccco2)c1C#N` gave ALDH1A1 inh inconclusive, JMJD2E inh 10%, PNC assembly inh 92 and HPGD block inconclusive.
Screening CCN1/C(=C/C(=O)c2ccco2)Sc2ccccc21 returned ALDH1A1 inh 25µM*, JMJD2E inh inconclusive, PNC assembly inh -4 and HPGD block -20%.
`O=C(CSc1n[nH]c(-c2ccco2)n1)Nc1sc2c(c1C(=O)Nc1ccccc1)CCCC2` gave ALDH1A1 inh -3%, JMJD2E inh -19%, PNC assembly inh 9 and HPGD block -7%.
For COc1ccc(NC2=NCC(Cc3ccc(Br)cc3)S2)cc1 (configuration not stated) the results were ALDH1A1 inh -4%, JMJD2E inh -12%, PNC assembly inh -92* and HPGD block -25%.
`O=c1cc(O)c2sc(Nc3ccc(F)c(Cl)c3)nc2[nH]1` gave ALDH1A1 inh 7.9µM* and JMJD2E inh inconclusive.
`Cc1nnc(NC(=O)C2CCN(c3cnccn3)CC2)s1` gave ALDH1A1 inh 6%, JMJD2E inh -2%, PNC assembly inh -22 and HPGD block -10%.
Screening CC(C)(CO)[C@@H](O)C(=O)NCCCO returned ALDH1A1 inh 2%, JMJD2E inh 4% and HPGD block -11%.
`CCC(=O)Nc1sc(C(=O)OC)c(C)c1C(=O)OC` gave ALDH1A1 inh inconclusive, JMJD2E inh -2%, PNC assembly inh inconclusive and HPGD block 22µM*.
Screening CCOc1ccc(NC2=CC(=O)CC(c3ccco3)C2)cc1 (configuration not stated) returned ALDH1A1 inh -11% and JMJD2E inh -11%.
For CCOCc1[nH]c(=S)[nH]c(=O)c1Cc1ccc(OC(C)C)cc1 the results were ALDH1A1 inh 13µM* and JMJD2E inh 2%.
Screening Cc1ccc(NC(=O)c2ccncc2)cc1S(=O)(=O)N(C)C returned ALDH1A1 inh -1%, JMJD2E inh -3%, PNC assembly inh -5 and HPGD block -8%.
For O=C(CNC(=S)NC(=O)c1ccco1)c1ccccc1 the results were ALDH1A1 inh 20µM*, JMJD2E inh 5%, PNC assembly inh -5 and HPGD block -14%.
`CCOC(=O)C1CCCN(c2cc(C)nc3cc(-c4ccc(F)cc4)nn23)C1` (configuration not stated) gave ALDH1A1 inh -5%, JMJD2E inh 491%, PNC assembly inh -90* and HPGD block -11%.
Screening COc1cc(-c2c(C#N)c(N)nc3c2CCCC3)cc(OC)c1OC returned ALDH1A1 inh -2%, JMJD2E inh inconclusive, PNC assembly inh -100* and HPGD block -19%.
Screening O=C(NC(=S)Nc1cccc([N+](=O)[O-])c1)c1ccccc1 returned JMJD2E inh -3%.
COCCn1cnnc1SCC(=O)Nc1cccc(S(=O)(=O)N2CCCCCC2)c1 was read as ALDH1A1 inh inconclusive, JMJD2E inh -6%, PNC assembly inh -1 and HPGD block -4%.
For Cc1ccc(S(=O)(=O)COCCN2CCN(S(=O)(=O)c3ccc(C)cc3)CCC2=O)cc1 the results were ALDH1A1 inh 4% and HPGD block -6%.
CSc1ccc(Cl)c(C(=O)OCC(=O)NCC(C)C)c1 was read as ALDH1A1 inh -13%, JMJD2E inh inconclusive, PNC assembly inh -19 and HPGD block 14µM*.
For COc1ncc2nc(-c3ccc(Cl)cc3)c(=O)n(CCC#N)c2n1 the results were ALDH1A1 inh -3%.
Screening CCOC(=O)N1CCC(N2C(=O)c3ccccc3C2Nc2ccc(C)cc2)CC1 (configuration not stated) returned ALDH1A1 inh 32µM*, JMJD2E inh -7%, PNC assembly inh 43 and HPGD block -5%.
Screening Cc1ccc(S(=O)(=O)NNc2ccccc2)c(C)c1 returned ALDH1A1 inh 7.1µM*, JMJD2E inh 5%, PNC assembly inh inconclusive and HPGD block 8.9µM*.

High-throughput results: PubChem BioAssay, National Center for Advancing Translational Sciences (NCATS)
